# Results published in PubChem BioAssay (NCATS).
# Where “and” joins values, the source holds several entries; their conditions need not be identical. Identical values can stand only once. Records with an inconclusive call do not appear. Calls of active or inactive are those of the source. Unless noted, calls follow the shape of the full dose curve.
# Experiments:
# [1] = target: Retinoic acid receptor RXR-alpha (Homo sapiens) (UniProt P19793); test: qHTS assay for small molecule agonists of retinoid X receptor alpha signaling (AID 588544);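 also: 0% = DMSO basal wells and 100% = reference agonist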
# Chain of Retinoic acid receptor RXR-alpha (Homo sapiens) (P19793 whole entry, looked up): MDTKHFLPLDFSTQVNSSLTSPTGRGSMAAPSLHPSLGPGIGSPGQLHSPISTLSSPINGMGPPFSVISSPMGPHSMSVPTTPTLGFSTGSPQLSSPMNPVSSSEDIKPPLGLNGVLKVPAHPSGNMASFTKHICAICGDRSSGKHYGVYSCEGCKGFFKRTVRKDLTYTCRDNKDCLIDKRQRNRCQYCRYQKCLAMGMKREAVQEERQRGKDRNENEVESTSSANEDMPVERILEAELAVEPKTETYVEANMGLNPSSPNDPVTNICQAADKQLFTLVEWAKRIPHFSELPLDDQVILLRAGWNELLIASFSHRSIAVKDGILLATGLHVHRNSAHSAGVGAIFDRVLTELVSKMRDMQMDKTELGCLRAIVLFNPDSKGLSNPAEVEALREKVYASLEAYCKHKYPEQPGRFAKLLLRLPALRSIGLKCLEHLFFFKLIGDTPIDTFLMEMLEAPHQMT
# [2] = target: Thyroid hormone receptor beta (Homo sapiens) (UniProt P10828); test: qHTS assay for small molecule agonists of thyroid hormone receptor beta signaling (AID 588545)
# Chain of Thyroid hormone receptor beta (Homo sapiens) (P10828 whole entry, looked up): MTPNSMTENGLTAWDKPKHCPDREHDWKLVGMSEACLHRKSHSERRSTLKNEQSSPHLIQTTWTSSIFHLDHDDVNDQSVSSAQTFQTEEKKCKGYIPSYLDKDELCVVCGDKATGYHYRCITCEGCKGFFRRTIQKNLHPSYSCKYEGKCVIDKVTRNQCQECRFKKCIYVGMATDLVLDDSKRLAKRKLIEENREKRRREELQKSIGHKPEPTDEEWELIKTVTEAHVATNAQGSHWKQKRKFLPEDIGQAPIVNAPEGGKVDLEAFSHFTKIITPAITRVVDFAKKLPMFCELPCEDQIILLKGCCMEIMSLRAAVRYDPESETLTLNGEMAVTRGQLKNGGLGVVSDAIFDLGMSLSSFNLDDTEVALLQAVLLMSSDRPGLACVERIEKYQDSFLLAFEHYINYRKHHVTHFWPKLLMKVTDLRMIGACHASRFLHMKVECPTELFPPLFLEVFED
# Summary of the method: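 HEK 293 TR-UAS-bla; agonist mode; 18 hrs, 37 C; CCF4, ex 405/em 460 and 530 nm; norm. T3 10 nM = 100%, DMSO = 0%; Hill fit → EC50, efficacy.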
# [3] = qHTS assay for small molecule antagonists of retinoid X receptor alpha signaling (AID 588546); conditions: HEK293T RXRa-UAS-bla, beta-lactamase ratio, antagonist mode; measured here: W530 green channel, cytotoxicity proxy;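 also: cells stimulated with 9-cis-retinoic acid as agonist; % is scaled to controls: 0 for no effect and ±100 for the full control effect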
# Summary of the method: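 Beta-lactamase reporter inhibition, read as CCF4 fluorescence ratio (ex 405, em 460/530 nm) after 2 h at RT. HEK293T UAS-bla cells, 2500/well, were stimulated with 9-cis-RA at 500 or 100 nM final alongside test compound for 18 h at 37 C.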
# [4] = target: Thyroid hormone receptor beta (Homo sapiens) (UniProt P10828); test: qHTS assay for small molecule antagonists of thyroid hormone receptor beta signaling (AID 588547; active = well fitted inhibition curve with a large enough effect in the signal ratio, with a control signal flat, not every such curve was filed as active; the % refers to the signal ratio;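 also: cells stimulated with 0.4 nM T3 agonist during compound exposure; % is scaled to controls: 0 for no effect and ±100 for the full control effect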); conditions: TR-UAS-bla HEK293, beta-lactamase ratio, antagonist mode, 18 h
# Summary of the method: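 Inhibition of T3-driven (0.4nM final) beta-lactamase reporter activity was measured over 0.59 nM to 92 uM compound after 18 h at 37 C. The cells were GripTite HEK293 TR-UAS-bla in charcoal/dextran-stripped serum, with CCF4 ratio read-out and IC50 from Hill fits.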
# [5] = qHTS assay for small molecule activators of the p53 signaling pathway (AID 651743; active = well fitted activation curve with a large enough effect in the signal ratio, not every such curve was filed as active; the % refers to the signal ratio; also: % of control where 0% means no effect); conditions: HCT-116 p53RE-bla, beta-lactamase FRET ratio, 16 h; activation: stronger effect = higher value
# Summary of the method: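 A beta-lactamase reporter under p53 response element control, stably carried by HCT-116 cells, reported pathway activation. Test compounds were applied for 16 hours at 37 C, and fluorescence was measured 2 hours after adding the B/G FRET substrate.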
# [6] = qHTS assay for small molecule activators of the nuclear factor-kappa B (NF-kB) signaling pathway (AID 651749; active = well fitted activation curve with a large enough effect in the signal ratio; the % refers to the signal ratio; also: % of control where 0% means no effect); conditions: NF-kB-bla ME-180 cells, beta-lactamase FRET ratio, 16 h; activation: stronger effect = higher value
# Summary of the method: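 FRET-based beta-lactamase detection in ME-180 cells reports NF-kB response-element-driven transcription following overnight (16 hr) compound treatment.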
# [7] = qHTS assay for small molecule disruptors of the mitochondrial membrane potential - 1 hr assay (AID 651754); also: potency is read from the fitted curve at half-maximal effect; nearly all actives have a fitted effect of over 35% in size
# Summary of the method: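 In this qHTS format, a 1 hr compound treatment of HepG2 cells precedes Mito-MPS staining, and membrane potential is judged from aggregate (red) against monomer (green) fluorescence intensity.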
# [8] = qHTS assay for small molecule disruptors of the mitochondrial membrane potential - 5 hr assay (AID 651755); also: potency is read from the fitted curve at half-maximal effect; nearly all actives have a fitted effect of over 40% in size
# Summary of the method: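 Membrane-potential dye readout: red aggregate (540 ex/590 em) versus green monomer (490 ex/535 em) fluorescence after 30 min dye loading, following 5 hr compound exposure at 37C of overnight-plated HepG2 cells.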
# [9] = target: Tumor necrosis factor (Homo sapiens) (UniProt P01375); test: qHTS assay to identify small molecules that stimulate Tumor Necrosis Factor-alpha (TNF-alpha) secretion (AID 651757; active = well fitted curve in the direction sought with a large enough effect in the signal ratio; the % refers to the signal ratio; also: 0% is about no effect)
# Chain of Tumor necrosis factor (Homo sapiens) (P01375 whole entry, looked up): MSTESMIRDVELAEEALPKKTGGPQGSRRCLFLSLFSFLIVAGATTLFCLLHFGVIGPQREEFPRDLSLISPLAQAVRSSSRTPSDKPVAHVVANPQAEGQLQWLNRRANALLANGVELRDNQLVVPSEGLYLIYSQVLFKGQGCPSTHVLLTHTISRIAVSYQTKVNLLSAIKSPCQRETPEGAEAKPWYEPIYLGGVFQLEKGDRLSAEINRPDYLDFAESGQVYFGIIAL
# Summary of the method: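 Using 3000 THP-1 cells per well, compounds and controls were applied for 17 hrs at 37 C. Detection followed with two labeled anti-TNF-alpha antibodies (cryptate donor, XL665 acceptor) for 3 hr at room temperature, measured by TR-FRET.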
# [10] = qHTS assay for environmental chemicals that activate the Aryl hydrocarbon Receptor (AhR) signaling pathway (AID 651777; active = well fitted curve in the direction sought with a large enough effect; an effect the other way counts as inactive or inconclusive; also: % of control where 0% means no effect; nearly all actives have a fitted effect of over 15% in size); conditions: 1A2-DRE human hepatoma cells, luciferase, 24 h; activation: stronger effect = higher value
# Summary of the method: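 Luminescence read-out: One-Glo added for 30 min at RT after 24 hr compound treatment (37 C, 5% CO2) of human hepatoma cells expressing a DRE/CYP1A2 promoter–luciferase reporter; increased signal indicates AhR activation.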
# [11] = target: Nuclear receptor ROR-gamma (Homo sapiens) (UniProt P51449); test: qHTS assay for small molecule antagonists of the retinoid-related orphan receptor gamma (ROR-gamma) signaling pathway (AID 651802; active = well fitted curve in the direction sought with a large enough effect; an effect the other way counts as inactive or inconclusive; also: potency is read from the fitted curve at half-maximal effect; nearly all actives have a fitted effect of over 60% in size)
# Chain of Nuclear receptor ROR-gamma (Homo sapiens) (P51449 whole entry, looked up): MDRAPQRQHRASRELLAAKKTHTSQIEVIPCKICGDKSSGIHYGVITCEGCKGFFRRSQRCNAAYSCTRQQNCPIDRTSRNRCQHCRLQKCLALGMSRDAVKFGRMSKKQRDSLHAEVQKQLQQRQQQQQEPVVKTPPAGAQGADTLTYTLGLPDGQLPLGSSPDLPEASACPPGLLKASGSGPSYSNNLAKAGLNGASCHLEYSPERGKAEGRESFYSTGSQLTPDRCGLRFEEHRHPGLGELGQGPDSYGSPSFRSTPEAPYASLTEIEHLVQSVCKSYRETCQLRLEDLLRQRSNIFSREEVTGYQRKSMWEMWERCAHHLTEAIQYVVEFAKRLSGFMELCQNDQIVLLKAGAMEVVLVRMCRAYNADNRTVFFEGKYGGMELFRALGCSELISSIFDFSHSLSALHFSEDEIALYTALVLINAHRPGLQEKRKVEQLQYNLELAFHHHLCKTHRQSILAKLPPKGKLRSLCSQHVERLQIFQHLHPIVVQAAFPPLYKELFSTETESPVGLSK
# Summary of the method: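 Doxycycline-induced reporter activity in engineered CHO cells (TET-inducible ROR, RORE-LUC) was measured by luminescence after 16hr compound exposure at 37C.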
# [12] = qHTS assay for small molecule agonists of the antioxidant response element (ARE) signaling pathway measured by Nrf2-dependant transcriptional activity (AID 720636; active = well fitted curve in the direction sought with a large enough effect in the repeat runs; an effect the other way counts as inactive or inconclusive;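 also: HepG2 cells with an ARE-driven luciferase reporter; % of control where 0% means no effect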)
# Summary of the method: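 HepG2 ARE-luc reporter line, 1% dialyzed FBS; 6 hr attachment at 37 C, compound pinned in, 16 hr at 37 C/5% CO2; ONE-Glo, 30 min RT, luminescence read.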
# [13] = qHTS assay for small molecule agonists of the antioxidant response element (ARE) signaling pathway measured by Nrf2-dependant transcriptional activity - cell viability counter screen (AID 720653; active = well fitted curve in the direction sought with a large enough effect in the repeat runs; an effect the other way counts as inactive or inconclusive; also: % is scaled to controls: 0 for no effect and ±100 for the full control effect); conditions: ARE-bla HepG2 viability, CellTiter-Glo ATP luminescence, 16 h; stronger effect = lower value
# Summary of the method: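 Cytotoxicity counter screen: intracellular ATP quantified by CellTiter-Glo luminescence in the same ARE-bla HepG2 plates, after 16 h compound exposure and a 2 h beta-lactamase substrate step.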
# [14] = qHTS assay for cell viability of HEK293 cells (AID 743288; active = well fitted curve in the direction sought with a large enough effect; an effect the other way counts as inactive or inconclusive; also: % is scaled to controls: 0 for no effect and ±100 for the full control effect; nearly all actives have a fitted effect of over 50% in size); conditions: ATP luminescence (CellTiter-Glo), 18 h; max response: stronger effect = lower value
# Summary of the method: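 Viable-cell counts were inferred from luciferase-based ATP content in HEK293 cells seeded at 2,000/well, pre-incubated ≥5 h, then dosed with DMSO-solubilised compounds for 18 h at 37 C.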
# [15] = target: Catechol O-methyltransferase (Homo sapiens) (UniProt P21964); test: Confirmatory Screen for Target Class Profiling of Small Molecule Inhibitors of Methyltransferases (AID 1745852); conditions: MTase-Glo luminescence, SAH detection, recombinant enzyme; measured here: COMT max response; stronger effect = lower value; also: potency is read from the fitted curve at half-maximal effect
# Chain of Catechol O-methyltransferase (Homo sapiens) (P21964 whole entry, looked up): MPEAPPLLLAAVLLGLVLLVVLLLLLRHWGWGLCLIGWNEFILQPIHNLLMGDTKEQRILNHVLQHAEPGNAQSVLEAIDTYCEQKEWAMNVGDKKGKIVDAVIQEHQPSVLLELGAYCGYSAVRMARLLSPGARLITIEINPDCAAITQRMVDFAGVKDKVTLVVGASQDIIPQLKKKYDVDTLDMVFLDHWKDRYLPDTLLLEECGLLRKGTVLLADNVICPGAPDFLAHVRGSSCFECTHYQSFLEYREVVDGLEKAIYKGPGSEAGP
# [16] = target: Guanidinoacetate N-methyltransferase (Homo sapiens) (UniProt Q14353); test: as above; conditions: MTase-Glo luminescence, SAH detection, recombinant enzyme; activity change, negative = inhibition: at 85.7 µM (top of the series) unless noted
# [17] = target: Nicotinamide N-methyltransferase (Homo sapiens) (UniProt P40261); test: as above; conditions: MTase-Glo luminescence, SAH detection, recombinant enzyme; measured here: NNMT max response; stronger effect = lower value
# Chain of Nicotinamide N-methyltransferase (Homo sapiens) (P40261 whole entry, looked up): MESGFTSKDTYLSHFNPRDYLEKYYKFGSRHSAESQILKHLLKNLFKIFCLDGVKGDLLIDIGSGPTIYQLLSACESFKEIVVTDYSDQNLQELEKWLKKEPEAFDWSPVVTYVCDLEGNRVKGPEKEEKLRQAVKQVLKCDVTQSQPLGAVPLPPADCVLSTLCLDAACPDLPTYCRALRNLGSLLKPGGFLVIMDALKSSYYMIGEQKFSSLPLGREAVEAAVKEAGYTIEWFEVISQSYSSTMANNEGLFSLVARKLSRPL
# [18] = target: Phenylethanolamine N-methyltransferase (Homo sapiens) (UniProt P11086); test: as above; conditions: MTase-Glo luminescence, SAH detection, recombinant enzyme; measured here: PNMT max response; stronger effect = lower value
# Chain of Phenylethanolamine N-methyltransferase (Homo sapiens) (P11086 whole entry, looked up): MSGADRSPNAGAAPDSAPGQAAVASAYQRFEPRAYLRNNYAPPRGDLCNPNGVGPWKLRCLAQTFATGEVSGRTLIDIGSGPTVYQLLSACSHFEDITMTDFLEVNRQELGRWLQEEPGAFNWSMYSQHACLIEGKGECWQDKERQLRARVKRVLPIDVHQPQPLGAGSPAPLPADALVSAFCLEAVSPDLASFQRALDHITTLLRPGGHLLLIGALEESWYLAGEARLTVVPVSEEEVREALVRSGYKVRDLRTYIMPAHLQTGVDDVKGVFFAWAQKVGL
# [19] = target: Glutathione peroxidase 1 (Homo sapiens) (UniProt P07203); test: Primary qHTS Assay for Inhibitors of Recombinant Selenoprotein Glutathione Peroxidase 1 (GPX1) (AID 1845191; active = well fitted curve in the direction sought with a large enough effect; an effect the other way counts as inactive or inconclusive; also: % is scaled to controls: 0 for no effect and ±100 for the full control effect; nearly all actives have a fitted effect of over 65% in size)
# Chain of Glutathione peroxidase 1 (Homo sapiens) (P07203 whole entry, looked up): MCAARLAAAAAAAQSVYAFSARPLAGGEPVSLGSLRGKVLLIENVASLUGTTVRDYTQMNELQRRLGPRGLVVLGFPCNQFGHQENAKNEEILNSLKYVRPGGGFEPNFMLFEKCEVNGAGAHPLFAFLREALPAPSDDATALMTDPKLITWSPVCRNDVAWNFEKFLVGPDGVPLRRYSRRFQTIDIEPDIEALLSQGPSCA
# Summary of the method: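 NADPH consumption tracked by fluorescence at 340/450 nm between t=0 and t=15 min, room temperature. Final mix: 10 nM GPX1, 100 nM glutathione reductase, 1 mM GSH, 0.5 mM NADPH, 0.5 mM cumene hydroperoxide, 0.01% BSA; 30 min compound–enzyme preincubation.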
# [20] = target: Nuclear receptor subfamily 1 group I member 2 (Rattus norvegicus) (UniProt Q9R1A7); test: qHTS assay for small molecule activators of the rat pregnane X receptor (rPXR) signaling pathway (AID 651751; call rule not given here; also: 0% is about no effect); conditions: rPXR reporter cells, luciferase (One-Glo), 24 h
# Chain of Nuclear receptor subfamily 1 group I member 2 (Rattus norvegicus) (Q9R1A7 whole entry, looked up): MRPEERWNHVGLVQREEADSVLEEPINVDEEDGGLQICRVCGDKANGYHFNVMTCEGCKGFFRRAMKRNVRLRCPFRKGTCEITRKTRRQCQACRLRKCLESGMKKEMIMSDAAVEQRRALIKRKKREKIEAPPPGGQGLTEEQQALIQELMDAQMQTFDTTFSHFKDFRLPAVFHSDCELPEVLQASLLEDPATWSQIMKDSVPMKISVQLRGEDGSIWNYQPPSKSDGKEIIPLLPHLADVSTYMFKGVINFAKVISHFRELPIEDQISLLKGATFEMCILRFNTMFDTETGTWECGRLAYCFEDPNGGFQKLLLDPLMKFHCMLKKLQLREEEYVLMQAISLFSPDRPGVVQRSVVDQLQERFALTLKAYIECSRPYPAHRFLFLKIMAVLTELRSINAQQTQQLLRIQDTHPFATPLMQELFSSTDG
smiles,measurement,setting,value
C[C@H]1CCCC(=O)CCC/C=C/c2cc(O)cc(O)c2C(=O)O1,Potency,[1],inactive
same,outcome,[2],inactive
same,max response,[3],17.7%
same,activity change % (negative = inhibition),[4],-19.1% (inactive) and -18.2% (inactive)
same,activation,[5],20.6% (inactive)
same,activation,[6],-2.55% (inactive) and -2.52% (inactive) and -4.61% (inactive)
same,Potency,[7],37.6 µM (active)
same,Potency,[8],33.5 µM (active) and 37.6 µM (active)
same,outcome,[9],inactive
same,activation,[10],-5.88% (inactive) and -4.48% (inactive) and -7.69% (inactive)
same,Potency,[11],42.2 µM (active)
same,outcome,[12],inactive
same,max response,[13],-27% (inactive) and -18.5% (inactive)
same,max response,[14],-26.5% (inactive) and -8.31% (inactive) and -15% (inactive)
same,activity,[15],-93%
same,Potency,[16],17.1 µM (active)
same,activity,[17],-84.9%
same,activity,[18],-95%
same,Potency,[19],inactive
same,max response,[20],-12.4% (inactive) and -5.06% (inactive) and -7.58% (inactive)
